# This is a sample that favours compounds with a hit; in the whole collection about 2.4% have one here.
# FEN1 inhibitor: qHTS Assay for the Inhibitors of Human Flap endonuclease 1 (FEN1). Recombinant FEN1 flap cleavage, fluorescence, 15 min. Potency, µM (titrated, usually from 114 µM), for the others: top-dose activity change, negative = inhibition, most hits filed as inhibitors. 0.35% of 390,000 active; note: % is set by controls: 0 for no effect and ±100 for the full control effect; nearly all actives have a fitted effect of over 65% in size
#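 Quantitative HTS format: each compound was titrated, incubated with 10 nM nuclease for 15 min at room temperature, then challenged with flap substrate at 50 nM final. Signal change over 15 min gave concentration–effect curves.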
# POLB inh: qHTS Assay for Inhibitors of DNA Polymerase Beta; Potency, µM (top dose mostly 114 µM), for inactives: top-dose activity change, negative = inhibition, usual class: inhibitors; Pol beta primer extension/strand displacement, fluorescence kinetic; 1.3% of 340,000 active; AID 485314, 2010; note: % is set by controls: 0 for no effect and ±100 for the full control effect
#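 Curves were derived by four-parameter Hill fits of normalized qHTS data. The kinetic fluorescent primer-extension read was taken at 0 and 10 min after 50 nM substrate, following a 15 min room-temperature preincubation of 10 nM enzyme with compounds.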
# POLH inh: qHTS for Inhibitors of Polymerase Eta. DNA polymerase eta (Homo sapiens), Q9Y253. recombinant Pol eta, fluorescent DNA replication assay. Potency, µM (top dose mostly 114 µM), without a hit: at the highest dose activity change, negative = inhibition, actives largely listed as inhibitors. 1.2% of 390,000 active; note: % is set by controls: 0 for no effect and ±100 for the full control effect
#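 Pol eta (10 nM) was preincubated with compounds for 15 min at room temperature, after which fluorescent replication substrate (50 nM final) was added to start the reaction. Fluorescence was read kinetically at 0 and 10 min.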
# WRN inhibitor: qHTS for Inhibitors of WRN Helicase. Bifunctional 3'-5' exonuclease/ATP-dependent helicase WRN (Homo sapiens), Q14191. Potency, µM (highest dose often 114 µM), for inactives: at the highest dose activity change, negative = inhibition, usual class: inhibitors. 0.46% of 360,000 active. WRN helicase unwinding, fluorescent forked duplex, kinetic; note: % is set by controls: 0 for no effect and ±100 for the full control effect; nearly all actives have a fitted effect of over 55% in size
#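 Fluorescence dequenching readout, ex 525 nm/em 598 nm, kinetic mode: forked duplex DNA (100 nM final) with adjacent fluorophore and quencher unwound by WRN (20 nM final) with 2 mM ATP. Compound preincubation 15 min, room temperature.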
# POLK inh: qHTS for Inhibitors of Polymerase Kappa; purified Pol kappa, fluorescent DNA synthesis assay, 10 min; Potency, µM (series often up to 107 µM), for inactives: at the top dose activity, negative = inhibition, hits mostly inhibitors; 0.53% of 400,000 active; AID 588579, 2011; note: % is set by controls: 0 for no effect and ±100 for the full control effect
# Target sequence (Q9UBT6 whole entry, looked up): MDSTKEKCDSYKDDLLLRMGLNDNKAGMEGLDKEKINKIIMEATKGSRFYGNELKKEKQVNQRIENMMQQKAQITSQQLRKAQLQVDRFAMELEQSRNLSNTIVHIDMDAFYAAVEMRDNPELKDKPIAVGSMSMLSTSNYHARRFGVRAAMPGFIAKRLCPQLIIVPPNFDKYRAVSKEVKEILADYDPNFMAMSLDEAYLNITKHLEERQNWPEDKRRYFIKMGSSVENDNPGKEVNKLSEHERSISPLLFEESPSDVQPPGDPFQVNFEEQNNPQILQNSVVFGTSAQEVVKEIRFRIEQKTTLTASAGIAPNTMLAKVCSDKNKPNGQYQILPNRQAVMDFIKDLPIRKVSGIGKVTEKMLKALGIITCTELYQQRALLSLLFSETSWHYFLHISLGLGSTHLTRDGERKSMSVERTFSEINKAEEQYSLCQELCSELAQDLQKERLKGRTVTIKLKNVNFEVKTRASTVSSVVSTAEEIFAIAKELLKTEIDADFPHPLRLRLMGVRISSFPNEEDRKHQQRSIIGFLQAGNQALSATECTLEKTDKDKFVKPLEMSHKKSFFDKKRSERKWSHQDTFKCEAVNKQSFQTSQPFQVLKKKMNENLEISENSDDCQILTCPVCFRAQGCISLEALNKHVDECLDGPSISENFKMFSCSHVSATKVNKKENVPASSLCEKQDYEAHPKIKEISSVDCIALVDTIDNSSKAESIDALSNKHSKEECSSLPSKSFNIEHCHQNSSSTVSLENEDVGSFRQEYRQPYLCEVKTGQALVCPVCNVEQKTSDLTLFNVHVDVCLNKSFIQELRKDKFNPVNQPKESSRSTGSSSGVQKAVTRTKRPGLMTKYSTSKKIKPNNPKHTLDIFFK
#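 Pol kappa 10 nM + cpd, 15 min RT; start w/ substrate 50 nM final; fluorescence kinetic read, 0 and 10 min. Neg ctrl: buffer, no enzyme.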
# Pol iota inh: qHTS for Inhibitors of Polymerase Iota; DNA polymerase iota (Homo sapiens), Q9UNA4; Pol iota fluorescent replication assay, 10 min; Potency, µM (titrated, usually from 115 µM), for inactives: at the highest dose activity, negative = inhibition, hits mostly inhibitors; 1% of 390,000 active; AID 588590, 2011
#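 Pol iota at 10 nM preincubated 15 min with compounds at room temperature; reaction started with fluorescent substrate, 50 nM final. Fluorescence read kinetically at 0 and 10 min; buffer-only wells as negative control.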
# * = called active by the depositor; ? = inconclusive; . = not tested or not shown; ! = a repeat was not active; [ ] = remark or other dose. Calls come from the whole dose curve; as a rule, active = well fitted curve in the direction sought with a large enough effect; inconclusive = small, poorly fitted or top-dose-only effect, or another doubt; inactive = no such curve, though single readings can be large; an effect the other way counts as inactive or inconclusive. Potency is the fitted concentration of half-maximal effect.
SMILES,FEN1 inhibitor,POLB inh,POLH inh,WRN inhibitor,POLK inh,Pol iota inh
COc1ccc(-c2nc(CCNC(=O)c3cccs3)cs2)cc1OC,20%,-2%,-14%,.,0%[60.1 µM],8%
CCOc1ccc(C2=NC(c3cccs3)=Nc3ccc(CC)cc3N2)cc1OCC,-22%,-14%,-23%,.,0%,-9%
CC(C)c1ccc(/C=C/c2[nH]c(=O)[nH]c(=O)c2[N+](=O)[O-])cc1,-15%,2%,?,2%,-7%,?
O=C(O)c1ccccc1Nc1ccccc1C(=O)O,-1%,8%,-17%,-4%,-1%,1%[58.9 µM]
O=C(CCc1ccc(O)c(O)c1)N/N=C/c1ccc2c(c1)OCO2,1%,71µM*,0%,0%[11.6 µM],?,79µM*
COc1cc(OC)cc(C(=O)NCC(=O)OCC(=O)NCc2ccco2)c1,0%,.,?,?,?,79µM*
CCOc1cc(N2CCOCC2)c(OCC)cc1NS(=O)(=O)c1cc(NC(C)=O)ccc1OC,-14%,?,?,-4%[11.6 µM],?,25µM*
O=C(CSc1nc2ccccc2o1)NC(=O)NCc1ccco1,-15%,-4%,?,-14%,-17%,-9%
COc1ccccc1NC(=O)c1cc(=O)c2ccc(C)c(C)c2o1,-2%,34%,-12%,.,?,0%
O=C(O)Cc1ccc(NC(=O)COc2ccc3ccccc3c2)cc1,2%,-26%,1%,-25%,-9%,11%
O=C1NC(c2ccccc2Br)=N/C1=C\c1ccco1,-10%,?,-9%,-1%[11.6 µM],79µM*,?
O=C(O)C1Nc2c(C(=O)N3CCOCC3)cccc2C2C=CCC12 (stereo unspecified),?,20µM*,3.2µM*,56µM*,45µM*,11µM*
N/C(=N\N=C\c1ccnc2ccccc12)SC1CC(=O)N(c2ccc(Br)cc2)C1=O (stereo unspecified),1%,?,25µM*,0%,-5%,3%
COc1cc(NC(=O)C2CCCN(S(=O)(=O)c3ccc4c(c3)CCCN4C(C)=O)C2)cc(OC)c1 (stereo unspecified),6%,3%,-10%,-26%[57.1 µM],-15%,-2%
CCC(C)C(NC(=O)OC(C)(C)C)C(=O)NC1COC2CC(n3cc(C)c(=O)[nH]c3=O)OC12 (stereo unspecified),16%,.,.,.,13%,5%
Cc1[nH]c2ccccc2c1C(c1c[nH]c2ccccc12)c1c(C)[nH]c2ccccc12,1%,.,.,.,3%,29%
CCOCCCNCc1ccc(OC)cc1,-7%,1%,-11%,-1%,-6%,9%
CCCCNS(=O)(=O)c1ccc2nc(SCC(=O)c3ccc(C#N)cc3)[nH]c2c1,?,40µM*,?,?,1%,-2%
O=C(O)CCC(=O)N1N=C(c2ccco2)CC1c1ccco1 (stereo unspecified),-2%,9%,?,-2%[11.6 µM],?,50µM*
CC(=O)n1cc(N(C(=O)CCl)c2ccc(C)cc2)c2ccccc21,7%,2%,32µM*,-2%,4%,6%
O=C(O)CSc1nnc(SCc2cccc3ccccc23)s1,-1%,89µM*,-16%,2%,-5%,6%
Cc1cccc(C(=O)N/N=C/c2ccoc2)c1,19%,25µM*,?,-8%[11.6 µM],?,?
CCC(=O)NC(c1ccco1)c1cc(Cl)c2cccnc2c1O (stereo unspecified),?,?,-4%,-6%,-25%,48%
C=CCn1c(SCC(=O)NC2CCCC2)nc2scc(-c3ccco3)c2c1=O,-2%,25µM*,16µM*,?,?,?
CCOc1ccc(C(=O)Nc2cccc(NC(=O)c3ccco3)c2)cc1Cl,89µM*,-23%,-11%,.,0%,89µM*
SMILES,FEN1 inhibitor,POLB inh,POLH inh,WRN inhibitor,POLK inh,Pol iota inh
O=C(Nc1ccc(S(=O)(=O)Nc2nccs2)cc1)c1ccc(N2C(=O)c3ccccc3C2=O)cc1,-6%,22µM*,?,-11%,?,71µM*
COc1ccc2nc(C)cc(N/N=C/c3ccc(F)cc3)c2c1,?,-3%,-5%,5%,-13%,-20%
Cc1ccc(CCNC(=O)c2ccc3c(=O)n(-c4ccc(C)cc4)c(=O)[nH]c3c2)cc1,10%,1%,-13%,.,8%,8%
COc1cc(/C=N/NC(=O)c2ccc(-n3cccc3)cc2)ccc1O,-23%,13µM*,22µM*,-22%[11.6 µM],?,89µM*
O=C(NCCc1ccc(Cl)cc1)c1cc2c(s1)-c1ccccc1OC2,-14%,35µM*,-9%,.,?,89µM*
N#C/C(=C(/O)CN1CCCCC1)c1nc(-c2ccc(Cl)cc2)cs1,6%,0%,7%,-7%[57.1 µM],-7%,16%
Oc1ccc(NCc2cccc(OCc3ccccc3)c2)cc1,?,16%,-18%,22%,-3%,?
Cc1nc2nc(C)c(CCC(=O)NCc3ccccc3)c(C)n2n1,0%,19%,-8%,.,3%,24%
O=Nc1ccc(NOC(=O)c2ccccc2Br)cc1,-2%,79µM*,6%,10%,-14%,120%
CCSc1nc(N)c(NC(=O)c2ccc(Br)o2)c(=O)[nH]1,7%,21%,-11%,-23%,-7%,28%
O=C(O)COc1ccccc1/C=N/NC(=O)CSc1nc2ccccc2n1Cc1ccccc1Cl,3%,79µM*,-12%,-21%,-5%,?
O=C(O)CCN1C(=O)C2CCCCC2C1=O (stereo unspecified),9%,31%,-8%,11%,5%,3%
CCc1cccc(CC)c1-n1c(SCC(=O)N2CCCc3ccccc32)nc(O)cc1=O,-23%,.,-16%,-16%,45µM*,?
C#CCN1C(=O)C(O)(CC(=O)/C=C/c2ccco2)c2ccccc21 (stereo unspecified),0%,?,?,-5%,?,35µM*
O=C(CSc1nnc(-c2cccc(S(=O)(=O)N3CCCC3)c2)n1-c1ccccc1)Nc1cccc(C(=O)O)c1,-17%,-30%,3%,-7%,2%,?
COc1ccccc1NC(=O)CSc1nc(O)cc(=O)[nH]1,-7%,-8%,9%,-9%,-9%,?
CCC(=O)n1nc(-c2ccco2)nc1SCc1ccccc1,-14%,22µM*,-8%,-2%,-4%,14%
